# Reference: the supplement of paper PMC11417369
# ± gives the standard deviation of the averaged measurements. In all, about 25,000 sequences were measured (“ln(normalized median fluorescence intensity)”: median about 10, highest 2% from about 12 on). The sample as a whole holds a higher share of the highest values than the screen did.
# Test system: PfAP2-G AP2 domain (GST-tagged)
# Assay: gcPBM binding intensity (ln(normalized median fluorescence intensity)); higher = stronger DNA binding
# In short: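 Plasmodium falciparum DNA-binding domains carrying a GST tag were expressed in E. coli and applied for 1 h, at about 25 μg on average, to an Agilent 4 × 180k array. The array held primer-extended double-stranded 36-bp intergenic genomic probes together with negative controls, and binding took place in 1× PBS with 1% milk, 0.2 mg/ml BSA, 0.5% salmon testes DNA and 0.03% Triton X-100. An Alexa488 anti-GST antibody detected bound protein, and the array was scanned at 488 nm. Binding intensity is taken as the highest Masliner-normalised natural-log median intensity across replicate spots of either probe orientation.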
row,Sequence,gcPBM binding intensity (ln)
1,ATGGATAATAATAAGTGTACACATATATTTAGAAGA [XGTACX_site244],11.8 ± 0.86
2,ATATATATTAACAATACACACGTGTATACCTTATTG [CACACA_site5258],10.5 ± 0.22
3,ACTTGTAAGAAACACACACACACACCCATATATATA [CACACA_site796],10.2 ± 0.14
4,ACACAAAAATAAAAATGTACAAATTAAAAAAAATGA [XGTACX_site2083],10.8 ± 0.42
5,AATAATTTTTAAATATAAACATTTTTTTTTTTTTTT [GTGCAC_negctrl_site532],9.72 ± 0.057
6,TTTTTTATTACTTTGTGTACTTACACAGAACCTTAT [XGTACX_site6038],11.5 ± 0.88
7,CCTTTATAAAAAAGTAGTACACAATGAATTTATAAT [XGTACX_site5523],11.8 ± 1
8,TAATAAAAAATATATACACACAAATAAATAAATAAA [CACACA_site4037],9.77 ± 0.071
9,TATAATATTCCTTTTTAACACACATATGAACAAATA [CACACA_site7932],10.1 ± 0.18
10,ATTCTAAATTAAAATACACACATATATACATAATAT [CACACA_site2792],9.985 ± 0.021
11,TTTCATGTTTTAAAGTGTACATAAATATATTATATG [XGTACX_site3367],11.5 ± 0.89
12,AATGTGCCCACGCGTACACACAAAAAAAGAAAAAAA [CACACA_site2003],11.7 ± 1.1
13,AGAAAAAAAAAAAAATGTACAGACTTTTTCTTATAA [XGTACX_site6481],11 ± 0.55
14,AAAACAAATGAGTACACACACATAAAAGTTGAAAAT [CACACA_site6238],11.8 ± 1.3
15,TTTTTGTTTGAACACTGTACGTATAAATATAAAAGT [XGTACX_site6476],11.7 ± 0.84
16,TGATAATAAGCATACACACACACACTAAAAAAAAAA [CACACA_site6478],10.3 ± 0.43
17,AATGTGAAAACGTGTACACATTTTATTTAATTTATC [CACACA_site5966],11.6 ± 0.98
18,GACCATATGAATAATGCACACGTTTTAAAATATTAA [CACACA_site5312],10.23 ± 0.028
19,TATATTAATAATAAGTGTACATATATATATATTTTT [XGTACX_site288],11.3 ± 0.81
20,TTATATATTTTATTATTTATAATCTTTTTTTTATTT [CACACA_negctrl_site112],9.585 ± 0.049
21,ATATATAATTTTTGCTGTACACAAAATATTAATTTA [XGTACX_site2057],11.5 ± 0.86
22,GGATAAAATGCTACGAGTACATAAGCATTTTTCCCT [XGTACX_site7796],11.7 ± 1.2
23,TAATTTACACCTACGTGTACACACAAAAATATGTTT [XGTACX_site1868],11.6 ± 0.95
24,TATTCATATTCCAAGTGTACACATAAATCCCTAATA [XGTACX_site4131],11.5 ± 0.9
